Common to all, as to settings: mRNA level, 48 h; actives raise or lower the signal
Read-out in assay [1]: JUN Transcription Factor, JUN (gene 3725)
Nature of the assay: LTEA_HepaRG_JUN: Life Technologies and Expression Analysis (LTEA) Assay for JUN Transcription Factor using HepaRG (AID 2283513). In a few lines: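 Read-out is JUN transcript level by TaqMan qRT-PCR, normalized to ACTB, GAPDH and POLR2A, after 48 h chemical treatment of HepaRG cells. Concentration-response spanned eight half-log points up to 100 uM in 0.5% DMSO.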

Read-out in assay [2]: Lipase C (LIPC), LIPC (gene 3990)
Nature of the assay: LTEA_HepaRG_LIPC: Life Technologies and Expression Analysis (LTEA) Assay for Lipase C (LIPC) using HepaRG (AID 2283514). The gist of the method:
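HepaRG, 48 h exposure, 8-pt half-log series from 100 uM in 0.5% DMSO, duplicates. Readout: LIPC mRNA by Fluidigm qRT-PCR, housekeeping-normalized (ACTB/GAPDH/POLR2A). Gain or loss fitted bidirectionally against DMSO baseline.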

Read-out in assay [3]: Lipoprotein lipase (LPL), LPL (gene 4023)
The experiment in a line: LTEA_HepaRG_LPL: Life Technologies and Expression Analysis (LTEA) Assay for Lipoprotein lipase (LPL) using HepaRG (AID 2283515). The gist of the method:
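HepaRG, 48 h exposure, 8-pt half-log dilutions from 100 uM, 0.5% DMSO vehicle, duplicates; qRT-PCR (Fluidigm array) of LPL mRNA vs housekeeping genes; bidirectional curve fit relative to DMSO baseline.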

Read-out in assay [4]: MicroRNA 122 (MIR122), gene 406906
Nature of the assay: LTEA_HepaRG_MIR122: Life Technologies and Expression Analysis (LTEA) Assay for MicroRNA 122 (MIR122) using HepaRG (AID 2283516). Note: the transcript read is the microRNA miR-122. The gist of the method:
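Human liver HepaRG cultures receive test chemicals for 48 h at eight half-log concentrations from 100 uM. Expression is quantified by qRT-PCR with ACTB/GAPDH/POLR2A normalization and fitted bidirectionally against 0.5% DMSO.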

Read-out in assay [5]: MYC, MYC (gene 4609)
The experiment in a line: LTEA_HepaRG_MYC: Life Technologies and Expression Analysis (LTEA) Assay for MYC using HepaRG (AID 2283518). The gist of the method:
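Expression changes were scored by TaqMan qRT-PCR with ACTB, GAPDH and POLR2A normalization. Cultures in serum-free induction medium received duplicate 8-point concentration series, highest 100 uM, for 48 h; DMSO (0.5%) served as baseline.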

Read-out in assay [6]: matrix metalloproteinase-3 (MMP3), MMP3 (gene 4314)
Nature of the assay: LTEA_HepaRG_MMP3: Life Technologies and Expression Analysis (LTEA) Assay for matrix metalloproteinase-3 (MMP3) using HepaRG (AID 2283519). The gist of the method:
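qRT-PCR read-out of MMP3 mRNA (normalised to three housekeeping genes) in HepaRG liver cells after 48 h chemical exposure; 8-point half-log series, top 100 uM, 0.5% DMSO vehicle. Bidirectional curve fitting against DMSO baseline.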

Read-out in assay [7]: Paternally Expressed 10 (PEG10), PEG10 (gene 23089)
Nature of the assay: LTEA_HepaRG_PEG10: Life Technologies and Expression Analysis (LTEA) Assay for Paternally Expressed 10 (PEG10) using HepaRG (AID 2283520).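 For AC50: differentiated HepaRG human liver cells in serum-free induction medium with 0.5% DMSO; PEG10 transcript by qRT-PCR normalised to ACTB GAPDH and POLR2A.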 The gist of the method: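 Human HepaRG cultures are dosed for 48 h across an eight-point half-log series starting at 100 uM, with 0.5% DMSO as vehicle and baseline. Gain or loss of PEG10 transcript is measured by qRT-PCR and fitted in both directions.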

Read-out in assay [8]: Nuclear factor NF-kappa-B p105 subunit (Homo sapiens) (UniProt P19838)
Nature of the assay: LTEA_HepaRG_NFKB1: Life Technologies and Expression Analysis (LTEA) Assay for Nuclear Factor Kappa B Subunit 1 (NFKB1) using HepaRG (AID 2283521).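 Note: differentiated human HepaRG liver cells in serum-free induction medium.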 The gist of the method:
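NFKB1 transcript was measured by TaqMan qRT-PCR on Fluidigm arrays, normalised to three housekeeping genes and fitted in both directions against 0.5% DMSO. HepaRG cells were dosed in duplicate for 48 h in serum-free induction medium, eight half-log steps from 100 uM.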

Read-out in assay [9]: Protein phosphatase 2A (PPP2R4), PTPA (gene 5524)
Nature of the assay: LTEA_HepaRG_PPP2R4: Life Technologies and Expression Analysis (LTEA) Assay for Protein phosphatase 2A (PPP2R4) using HepaRG (AID 2283522). The gist of the method: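 Cells were plated, cultured 48 h, switched to serum-free induction medium, then dosed for 48 h (8 points, max 100 uM, 0.5% DMSO). RNA was isolated and PPP2R4 expression measured by TaqMan qRT-PCR.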

Read-out in assay [10]: Phosphatase and tensin (PTEN), PTEN (gene 5728)
Nature of the assay: LTEA_HepaRG_PTEN: Life Technologies and Expression Analysis (LTEA) Assay for Phosphatase and tensin (PTEN) using HepaRG (AID 2283523). In a few lines:
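HepaRG, 48 h exposure, 8-pt half-log series from 100 uM top, 0.5% DMSO vehicle, duplicates. Readout: Fluidigm qRT-PCR of PTEN transcript; housekeeping normalization (ACTB, GAPDH, POLR2A). Gain or loss fitted relative to DMSO baseline.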

Read-out in assay [11]: solute carrier (SLC22A1), SLC22A1 (gene 6580)
Nature of the assay: LTEA_HepaRG_SLC22A1: Life Technologies and Expression Analysis (LTEA) Assay for solute carrier (SLC22A1) using HepaRG (AID 2283524). In a few lines:
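qRT-PCR readout (TaqMan, Fluidigm arrays) of SLC22A1 transcript, normalized to three housekeeping genes; bidirectional curve fit relative to 0.5% DMSO vehicle. Differentiated human HepaRG cells, 48 h chemical exposure, top concentration 100 uM, half-log steps, eight points.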

Read-out in assay [12]: Pyruvate Dehydrogenase Kinase 4 (PDK4), PDK4 (gene 5166)
Nature of the assay: LTEA_HepaRG_PDK4: Life Technologies and Expression Analysis (LTEA) Assay for Pyruvate Dehydrogenase Kinase 4 (PDK4) using HepaRG (AID 2283525). In a few lines: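 HepaRG (human liver line), 48 h chemical exposure, 8-pt half-log CRC top 100 uM, 0.5% DMSO vehicle, duplicates. Readout: TaqMan qRT-PCR of PDK4 mRNA, housekeeping-normalized; gain/loss fit relative to DMSO baseline.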

Read-out in assay [13]: NAD(P)H dehydrogenase [quinone] 1 (NQO1), NQO1 (gene 1728)
The experiment in a line: LTEA_HepaRG_NQO1: Life Technologies and Expression Analysis (LTEA) Assay for NAD(P)H dehydrogenase [quinone] 1 (NQO1) using HepaRG (AID 2283526). The gist of the method:
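Transcript induction or suppression is quantified by qRT-PCR in human HepaRG liver cells dosed for 48 hours. Eight half-log concentrations topping at 100 uM are used, with 0.5% DMSO as vehicle and baseline.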

Read-out in assay [14]: Nuclear factor erythroid 2-related factor 2 (Homo sapiens) (UniProt Q16236)
The experiment in a line: LTEA_HepaRG_NFE2L2: Life Technologies and Expression Analysis (LTEA) Assay for Nuclear factor erythroid 2-related factor 2 (NFE2L2) Transcription Factor using HepaRG (AID 2283527). In a few lines: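 HepaRG, 48 h dosing, 8-pt half-log series from 100 uM in 0.5% DMSO, duplicates. Read-out: NFE2L2 mRNA by qRT-PCR (ACTB/GAPDH/POLR2A normalization). Bidirectional curve fit vs DMSO baseline.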

Read-out in assay [15]: succinate dehydrogenase complex iron sulfur subunit B (SDHB), SDHB (gene 6390)
The experiment in a line: LTEA_HepaRG_SDHB: Life Technologies and Expression Analysis (LTEA) Assay for succinate dehydrogenase complex iron sulfur subunit B (SDHB) using HepaRG (AID 2283528). In a few lines:
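SDHB transcript level read by TaqMan qRT-PCR, housekeeping-normalised (ACTB, GAPDH, POLR2A), after 48 h chemical treatment of plated HepaRG cells; eight concentrations top 100 uM, half-log steps, 0.5% DMSO, duplicates; fitted both directions against DMSO.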

Read-out in assay [16]: Signal transducer and activator of transcription 3 (Homo sapiens) (UniProt P40763)
The experiment in a line: LTEA_HepaRG_STAT3: Life Technologies and Expression Analysis (LTEA) Assay for Signal transducer and activator of transcription (STAT3) using HepaRG (AID 2283529). In a few lines:
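HepaRG, 48 h exposure, 8-pt half-log series (top 100 uM), 0.5% DMSO vehicle, duplicates. Readout: STAT3 transcript by Fluidigm qRT-PCR, housekeeping-normalized; bidirectional fit vs DMSO baseline.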

Read-out in assay [17]: solute carrier (SLCO1B1), SLCO1B1 (gene 10599)
Nature of the assay: LTEA_HepaRG_SLCO1B1: Life Technologies and Expression Analysis (LTEA) Assay for solute carrier (SLCO1B1) using HepaRG (AID 2283530). The gist of the method: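 Human HepaRG cultures treated for 48 h with an eight-concentration half-log series topping at 100 uM; SLCO1B1 measured by qRT-PCR and fitted bidirectionally relative to DMSO.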

Read-out in assay [18]: sulfotransferase 2A1 (SULT2A1), SULT2A1 (gene 6822)
The experiment in a line: LTEA_HepaRG_SULT2A1: Life Technologies and Expression Analysis (LTEA) Assay for sulfotransferase 2A1 (SULT2A1) using HepaRG (AID 2283531). In a few lines:
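Gene-expression endpoint in a human liver cell line: SULT2A1 mRNA change after 48 h chemical treatment, curves fitted in both directions relative to 0.5% DMSO vehicle. Concentrations spanned eight half-log steps from 100 uM.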

Read-out in assay [19]: Transforming Growth Factor (TGFA), TGFA (gene 7039)
Nature of the assay: LTEA_HepaRG_TGFA: Life Technologies and Expression Analysis (LTEA) Assay for Transforming Growth Factor (TGFA) using HepaRG (AID 2283532). The gist of the method:
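qRT-PCR read-out of TGFA transcript, normalized to three housekeeping genes, fitted bidirectionally against 0.5% DMSO baseline. Human HepaRG cultures received chemicals for 48 h at eight half-log concentrations, top 100 uM.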

Read-out in assay [20]: matrix metalloproteinase-10 (MMP10), MMP10 (gene 4319)
The experiment in a line: LTEA_HepaRG_MMP10: Life Technologies and Expression Analysis (LTEA) Assay for matrix metalloproteinase-10 (MMP10) using HepaRG (AID 2283517). The gist of the method: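 Transcript levels come from Fluidigm qRT-PCR normalized to three housekeeping genes, with curves fitted bidirectionally against 0.5% DMSO. Human HepaRG cells were dosed for 48 hours at concentrations up to 100 uM.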

Outcome and AC50 data for seven molecules are collected here from PubChem BioAssay (EPA / NIEHS).

Calls of active or inactive are those of the source. Rule for the calls: active = hit-call score of the fitted dose curve at least 0.9, where 1 is the maximum; inactive = score below 0.9.

Chain of Nuclear factor erythroid 2-related factor 2 (Homo sapiens) (Q16236 whole entry, looked up): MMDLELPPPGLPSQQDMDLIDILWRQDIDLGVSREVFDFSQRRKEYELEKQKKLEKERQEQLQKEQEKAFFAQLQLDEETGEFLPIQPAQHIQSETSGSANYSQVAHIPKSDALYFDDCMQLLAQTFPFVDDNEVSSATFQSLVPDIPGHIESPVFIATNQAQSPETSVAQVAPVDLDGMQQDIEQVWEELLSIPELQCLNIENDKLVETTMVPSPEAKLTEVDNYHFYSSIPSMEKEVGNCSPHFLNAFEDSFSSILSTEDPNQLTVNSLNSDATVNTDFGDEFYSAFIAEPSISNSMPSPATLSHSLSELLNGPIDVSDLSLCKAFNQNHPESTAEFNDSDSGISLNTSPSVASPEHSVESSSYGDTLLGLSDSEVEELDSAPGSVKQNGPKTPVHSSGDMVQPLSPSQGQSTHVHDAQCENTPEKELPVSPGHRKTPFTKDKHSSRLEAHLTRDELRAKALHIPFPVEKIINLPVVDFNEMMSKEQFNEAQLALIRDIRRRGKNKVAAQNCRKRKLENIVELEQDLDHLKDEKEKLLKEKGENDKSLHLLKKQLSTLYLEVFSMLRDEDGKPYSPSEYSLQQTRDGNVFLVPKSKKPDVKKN
Chain of Signal transducer and activator of transcription 3 (Homo sapiens) (P40763 whole entry, looked up): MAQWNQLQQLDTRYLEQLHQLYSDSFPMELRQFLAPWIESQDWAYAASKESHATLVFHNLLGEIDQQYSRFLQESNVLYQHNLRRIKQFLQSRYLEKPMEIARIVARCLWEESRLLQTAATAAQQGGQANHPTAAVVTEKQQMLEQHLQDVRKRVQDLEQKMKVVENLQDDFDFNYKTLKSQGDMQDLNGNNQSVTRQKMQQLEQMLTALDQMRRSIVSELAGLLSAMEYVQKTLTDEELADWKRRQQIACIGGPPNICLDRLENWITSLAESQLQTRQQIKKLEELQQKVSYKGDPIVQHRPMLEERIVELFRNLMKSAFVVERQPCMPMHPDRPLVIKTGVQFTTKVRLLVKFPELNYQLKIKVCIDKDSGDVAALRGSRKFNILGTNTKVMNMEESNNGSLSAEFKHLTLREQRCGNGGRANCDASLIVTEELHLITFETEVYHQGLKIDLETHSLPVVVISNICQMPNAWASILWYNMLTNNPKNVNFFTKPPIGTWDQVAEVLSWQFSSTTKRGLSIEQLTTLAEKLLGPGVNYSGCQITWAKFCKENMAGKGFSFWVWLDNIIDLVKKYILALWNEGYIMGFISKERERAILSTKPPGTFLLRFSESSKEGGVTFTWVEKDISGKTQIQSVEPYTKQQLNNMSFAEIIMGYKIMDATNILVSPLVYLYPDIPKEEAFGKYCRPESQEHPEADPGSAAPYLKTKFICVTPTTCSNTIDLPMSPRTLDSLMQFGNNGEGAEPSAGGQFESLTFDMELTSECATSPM
Chain of Nuclear factor NF-kappa-B p105 subunit (Homo sapiens) (P19838 whole entry, looked up): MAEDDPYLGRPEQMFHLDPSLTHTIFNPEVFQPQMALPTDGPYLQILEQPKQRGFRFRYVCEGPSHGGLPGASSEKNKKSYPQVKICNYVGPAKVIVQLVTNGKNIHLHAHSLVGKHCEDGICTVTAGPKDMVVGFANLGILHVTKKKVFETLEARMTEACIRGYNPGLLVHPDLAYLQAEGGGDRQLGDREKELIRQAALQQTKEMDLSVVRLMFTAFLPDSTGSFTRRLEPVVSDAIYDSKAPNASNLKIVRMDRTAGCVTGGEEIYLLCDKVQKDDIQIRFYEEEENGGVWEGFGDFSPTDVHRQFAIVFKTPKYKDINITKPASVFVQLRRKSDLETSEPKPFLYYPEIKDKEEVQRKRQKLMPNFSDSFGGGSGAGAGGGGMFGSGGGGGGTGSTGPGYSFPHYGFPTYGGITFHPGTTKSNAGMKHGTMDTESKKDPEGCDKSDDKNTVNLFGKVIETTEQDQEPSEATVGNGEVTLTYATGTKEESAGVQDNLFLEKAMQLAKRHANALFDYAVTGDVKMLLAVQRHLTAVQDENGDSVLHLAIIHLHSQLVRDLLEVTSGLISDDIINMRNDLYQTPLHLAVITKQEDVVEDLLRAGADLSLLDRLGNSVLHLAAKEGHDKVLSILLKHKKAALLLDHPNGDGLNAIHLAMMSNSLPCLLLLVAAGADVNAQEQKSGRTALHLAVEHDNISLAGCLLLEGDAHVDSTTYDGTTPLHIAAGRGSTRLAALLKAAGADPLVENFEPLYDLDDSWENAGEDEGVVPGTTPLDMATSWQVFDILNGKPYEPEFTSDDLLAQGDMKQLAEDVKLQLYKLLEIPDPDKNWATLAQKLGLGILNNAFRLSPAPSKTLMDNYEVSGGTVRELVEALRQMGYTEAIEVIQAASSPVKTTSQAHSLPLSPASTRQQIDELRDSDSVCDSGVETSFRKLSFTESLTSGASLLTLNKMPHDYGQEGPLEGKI

As for `Nc1ccc([N+](=O)[O-])cc1`, the call in assay [1], in assay [2], in assay [3], in assay [4], in assay [5] and in assay [6] was inactive. Further, the call in assay [7], in assay [8], in assay [9], in assay [10], in [11] and in assay [12] was inactive. Moreover, the outcome in assay [13], in [14], in [15], in assay [16], in assay [17] and in [18] was inactive. For the same molecule, the molecule was classed as inactive in [19].
Turning to `O=[N+]([O-])C(Br)(CO)CO`, the outcome in assay [1], in [2], in [3], in assay [4], in [20] and in assay [5] was inactive. The outcome in assay [6], in [7], in assay [8], in assay [9], in [12] and in assay [13] was inactive. Besides, the call in assay [14], in assay [15], in [16], in [18] and in assay [19] was inactive.
Regarding `CCCSC(=O)N(CCC)CCC`, the molecule was classed as inactive in assay [1], in assay [2], in [3], in [4], in [20] and in [5]. Besides, the molecule was called inactive in assay [6], in [7], in assay [8], in assay [9], in assay [12] and in assay [13]. The molecule was classed as inactive in assay [14], in [15], in assay [16], in assay [18] and in assay [19].
Turning to `CC(C)N(Cc1ccccc1)C(=O)C(C)(C)C`, the outcome in assay [1], in [2], in [3], in [4], in assay [20] and in assay [5] was inactive. The molecule was called inactive in assay [6], in [8], in assay [9], in assay [10], in assay [12] and in assay [13]. In addition, the molecule was classed as inactive in [14], in [15], in assay [16], in [17], in assay [18] and in assay [19]. Also, the concentration at half-maximal activity (AC50) in [7] was 28.8 µM (active).
For the molecule `Nc1ccc(Oc2ccc(N)cc2)cc1`, the molecule was classed as inactive in assay [1], in assay [2], in [3], in assay [4], in assay [20] and in assay [5]. Besides, the molecule was classed as inactive in assay [6], in [7], in assay [8], in [9], in assay [10] and in assay [12]. Besides, the outcome in assay [13], in assay [14], in assay [15], in assay [16], in assay [17] and in assay [18] was inactive. Further, the call in [19] was inactive.
With `OCCCBr`, the molecule was classed as inactive in assay [1], in assay [2], in [3], in assay [4], in assay [20] and in assay [5]. Further, the result in [6], in assay [7], in [8], in [9], in [10] and in assay [11] was inactive. Moreover, the outcome in assay [12], in assay [13], in assay [14], in assay [15], in assay [16] and in assay [17] was inactive. Moreover, the outcome in [18] and in assay [19] was inactive.
Regarding `CO[C@@H]1[C@H](OC(=O)NC(=O)CCl)CC[C@]2(CO2)[C@H]1[C@@]1(C)O[C@@H]1CC=C(C)C`, the result in [1], in [2], in assay [3], in [4], in assay [20] and in [5] was inactive. Also, the molecule was classed as inactive in assay [6], in assay [7], in assay [8], in assay [9], in assay [10] and in [11]. For the same molecule, the molecule was classed as inactive in assay [12], in assay [13], in [14], in assay [15], in [16] and in assay [17]. In addition, the outcome in assay [18] and in assay [19] was inactive.

As usually defined, the AC50 is the concentration giving half of the maximal activity seen.
